According to PubChem BioAssay:
The source made the active and inactive calls. Unless noted, how the calls were made is not given here.

Tests used:
[1] = compound effects on lung adenocarcinoma cell viability – A549, calcein-AM fluorescence, 48 h, basal, profiling panel (AID 1162); conditions: higher = more signal; further: test concentration not given here
[2] = compound effects on differentiated 3T3-L1 adipocyte viability – cell-based, 3T3-L1 adipocytes, calcein-AM fluorescence, 48 h, basal, profiling panel (AID 1163); conditions: 3T3-L1 adipocytes viability, higher = more signal; further: test concentration not given here
[3] = compound effects on hepatocellular carcinoma cell viability – HepG2, calcein-AM fluorescence, 48 h, basal, profiling panel (AID 1164); conditions: higher = more signal; further: test concentration not given here
[4] = compound effects on multiple myeloma cell viability – MM1S, calcein-AM fluorescence, 48 h, basal, profiling panel (AID 1165); conditions: higher = more signal; further: test concentration not given here
[5] = calcein-AM signal in unstimulated myeloma cells – cell-based, calcein-AM fluorescence, 48 h, PK04 Diversity Set, profiling panel (AID 1166); conditions: RPMI8226 myeloma viability, higher = more signal;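 further: cells grown under basal conditions without added stimulus; test concentration not given here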
[6] = JC-1 mitochondrial signal, unstimulated HepG2 cells – cell-based, JC-1 fluorescence, 24 h, 100 nL compound, profiling panel (AID 1167); conditions: HepG2 mitochondrial potential, higher = more signal; further: test concentration not given here
[7] = JC-1 mitochondrial signal, unstimulated adipocytes – cell-based, JC-1 fluorescence, 3T3-L1 adipocytes, 24 h, 100 nL compound, profiling panel (AID 1168); conditions: JC-1 mitochondrial fluorescence, higher = more signal, called active from +8 up or from −8 down; further: test concentration not given here
[8] = JC-1 mitochondrial signal, unstimulated myeloma cells – cell-based, JC-1 fluorescence, RPMI8226, 24 h, 100 nL compound, profiling panel (AID 1169); conditions: JC-1 mitochondrial potential fluorescence, higher = more signal; further: test concentration not given here
[9] = JC-1 mitochondrial signal, unstimulated MM1S myeloma – cell-based, JC-1 fluorescence, 24 h, 100 nL compound, profiling panel (AID 1170); conditions: MM1S mitochondrial potential, higher = more signal; further: test concentration not given here
[10] = resazurin metabolic signal in A549 cells – cell-based, resazurin fluorescence, 24 h, PK04 Diversity Set, profiling panel (AID 1171); conditions: A549 viability, higher = more signal, called active from +8 up or from −8 down; further: test concentration not given here
[11] = resazurin metabolic signal in HepG2 cells – cell-based, resazurin fluorescence, 24 h, PK04 Diversity Set, profiling panel (AID 1172); conditions: HepG2 viability, higher = more signal; further: test concentration not given here
[12] = budding yeast growth changes without added modifier – OD600, strain BY4716, 24 h, basal condition, primary screen (AID 1173); conditions: S. cerevisiae BY4716 growth, OD600, 24 h; higher = more signal, called active from +8 up or from −8 down
[13] = viability profiling in MM1S myeloma cells – cell-based, resazurin fluorescence, basal, 24 h, PK04 Diversity Set, profiling panel (AID 1174); conditions: higher = more signal, called active from +8 up or from −8 down; further: test concentration not given here
[14] = biological target: Dihydroorotate dehydrogenase (quinone), mitochondrial (Plasmodium falciparum (isolate 3D7)) (UniProt Q08210); experiment: inhibition of P. falciparum DHODH – biochemical, C-terminal His tag, absorbance 600 nm, primary screen (AID 1175); conditions: PfDHODH enzyme, DCIP absorbance 600 nm; higher = more signal, called active from +8 up or from −8 down;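 further: recombinant parasite enzyme with a five histidine tag at its C terminus; test concentration not given here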
Chain of Dihydroorotate dehydrogenase (quinone), mitochondrial (Plasmodium falciparum (isolate 3D7)) (Q08210 whole entry, looked up): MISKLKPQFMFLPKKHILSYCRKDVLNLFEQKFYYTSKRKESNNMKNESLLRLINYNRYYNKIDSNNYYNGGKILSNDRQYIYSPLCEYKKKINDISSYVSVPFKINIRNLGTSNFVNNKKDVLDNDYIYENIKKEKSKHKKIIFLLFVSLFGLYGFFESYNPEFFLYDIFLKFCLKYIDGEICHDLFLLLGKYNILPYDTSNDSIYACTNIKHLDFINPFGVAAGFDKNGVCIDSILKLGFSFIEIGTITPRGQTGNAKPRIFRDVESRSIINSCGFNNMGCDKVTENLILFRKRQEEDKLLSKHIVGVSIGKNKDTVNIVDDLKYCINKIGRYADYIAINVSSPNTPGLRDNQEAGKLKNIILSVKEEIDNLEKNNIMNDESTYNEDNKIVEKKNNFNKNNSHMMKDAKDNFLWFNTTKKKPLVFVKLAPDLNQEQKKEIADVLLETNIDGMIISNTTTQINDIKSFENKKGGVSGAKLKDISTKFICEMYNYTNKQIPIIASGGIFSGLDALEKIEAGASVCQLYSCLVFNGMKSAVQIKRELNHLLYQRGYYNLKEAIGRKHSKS

[15] = inhibition of PAO1 biofilm formation – strain PAO1, LB-PBS medium, absorbance 600 nm, primary screen (AID 1176); further: test concentration not given here; conditions: P. aeruginosa PAO1 growth/biofilm, A600, 12 h; higher = more signal
[16] = growth modulation of vineyard yeast isolate – strain RM11-1a, OD600, basal, 24 h, primary screen (AID 1177);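 further: cultures grown under basal conditions with no added stressor; test concentration not given here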; conditions: S. cerevisiae RM11-1a growth, OD600, 24 h; higher = more signal, called active from +8 up or from −8 down
[17] = growth of efflux-deficient E. coli DRC39 – strain DRC39, OD650, 24 h, E. coli filamentation inducers, primary screen (AID 1178);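 further: growth measured as culture turbidity by optical density at 650 nm; test concentration not given here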; conditions: E. coli DRC39 acrAB, higher = more signal, called active from +8 up or from −8 down
[18] = growth of efflux-deficient E. coli DRC39 – strain DRC39, OD650, 48 h, E. coli filamentation inducers, primary screen (AID 1179);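 further: screen aims at cell division blockers that make cells filament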; conditions: E. coli DRC39 delta-acrAB growth, higher = more signal, called active from +8 up or from −8 down
[19] = viability profiling in RPMI8226 myeloma cells – cell-based, resazurin fluorescence, basal, 24 h, PK04 Diversity Set, profiling panel (AID 1180); conditions: higher = more signal;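 further: RPMI8826 multiple myeloma cell line at 5000 cells per well; test concentration not given here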
[20] = biological target: E3 ubiquitin-protein ligase XIAP (Homo sapiens) (UniProt P98170); experiment: small molecules binding XIAP protein – biophysical, small-molecule microarray, fluorescence 635 nm, primary screen (AID 1181); conditions: higher = more signal;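 further: score merges 667 nm emission and signal to noise over triplicate slides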
Chain of E3 ubiquitin-protein ligase XIAP (Homo sapiens) (P98170 whole entry, looked up): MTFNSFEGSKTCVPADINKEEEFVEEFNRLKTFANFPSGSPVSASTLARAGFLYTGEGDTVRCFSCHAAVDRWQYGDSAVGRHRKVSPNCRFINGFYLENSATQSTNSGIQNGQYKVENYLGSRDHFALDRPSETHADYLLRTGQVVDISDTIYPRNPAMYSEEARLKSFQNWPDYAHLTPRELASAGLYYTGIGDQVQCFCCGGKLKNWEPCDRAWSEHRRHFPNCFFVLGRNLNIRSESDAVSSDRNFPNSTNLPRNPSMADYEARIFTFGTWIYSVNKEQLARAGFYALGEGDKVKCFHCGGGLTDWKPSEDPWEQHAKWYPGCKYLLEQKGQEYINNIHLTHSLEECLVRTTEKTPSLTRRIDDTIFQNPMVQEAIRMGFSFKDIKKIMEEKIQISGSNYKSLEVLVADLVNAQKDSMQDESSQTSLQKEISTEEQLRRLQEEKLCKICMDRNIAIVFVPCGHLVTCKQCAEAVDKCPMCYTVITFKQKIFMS

SMILES | z-score [1] | z-score [2] | z-score [3] | z-score [4] | z-score [5] | z-score [6] | z-score [7] | z-score [8] | z-score [9] | z-score [10] | z-score [11] | z-score [12] | z-score [13] | composite z-score [14] | z-score [15] | z-score [16] | z-score [17] | z-score [18] | z-score [19] | composite z-score [20]
C[C@]1(C(=O)NCc2ccccc2)c2ccccc2C(=O)N(Cc2ccc(OC(F)(F)F)cc2)[C@H]1c1ccc(CO)cc1 | 1.84 | 1.12 | 1 | 0.318 | 0.346 | 3.56 | 0.777 (inactive) | -0.584 | -0.0466 | 1.46 (inactive) | 0.333 | -1.51 (inactive) | 1.51 (inactive) | -0.482 (inactive) | 0.609 (inactive) | -0.593 (inactive) | 1 (inactive) | 0.806 (inactive) | 1.19 | -0.0872
CCCCCCCCCCC(O)C1C=CC2C(=O)N(Cc3ccccc3)C(=O)C2N1n1cnnc1 (stereo not given) | -0.509 | 0.381 | -0.324 | -0.514 | -0.921 | 0.015 | -1.51 (inactive) | -0.0408 | -0.979 | -0.929 (inactive) | -1.17 | -0.472 (inactive) | -1.39 (inactive) | -1.2 (inactive) | -0.541 (inactive) | -0.623 (inactive) | -0.845 (inactive) | -0.592 (inactive) | -1.15 | -0.0085
CCCCCN1CC=CC23O[C@@H]4C=CCOC(=O)[C@@H]4[C@H]2C(=O)N(CCCO)[C@@H]3C1=O (stereo not given in full) | -0.279 | 2.21 | -0.721 | 0.364 | -0.0478 | -1.29 | -0.883 (inactive) | -0.022 | 0.208 | -0.15 (inactive) | 0.22 | -0.988 (inactive) | 0.806 (inactive) | -1.67 (inactive) | 0.0837 (inactive) | -0.0379 (inactive) | -0.625 (inactive) | 0.244 (inactive) | 0.217 | -0.0988
COC(=O)c1ccc(OC)c(/C=C\CC(OC(C)=O)c2ccccc2)c1 (stereo not given) | -1.01 | 0.386 | -0.753 | -1.4 | -2.39 | -0.995 | -1.15 (inactive) | -0.578 | 0.0862 | 0.519 (inactive) | 0.0209 | -1.17 (inactive) | -0.345 (inactive) | -3.79 (inactive) | -0.351 (inactive) | -0.639 (inactive) | 0.0847 (inactive) | -0.396 (inactive) | -1.1 | 0.0131
CC(c1ccccc1)C(O)C1C=CC2C(=O)NC(=O)C2N1Nc1ccccn1 (stereo not given) | 0.405 | -0.309 | 0.925 | -0.275 | 0.291 | 0.0592 | -0.739 (inactive) | 0.568 | -0.533 | -0.81 (inactive) | -0.987 | 1.34 (inactive) | -0.757 (inactive) | 0.865 (inactive) | 1.33 (inactive) | 1.27 (inactive) | 0.15 (inactive) | 0.226 (inactive) | -0.806 | 0.0049
COC(=O)c1c(CC[C@@H](CO)NC(=O)N[C@@H](Cc2ccccc2)Cn2cc(C3(O)CCCCC3)nn2)oc(C(C)=O)c1C(=O)OC | 0.548 | 2.01 | -0.889 | 0.513 | -1.69 | 0.384 | 0.349 (inactive) | -0.614 | -0.403 | 0.215 (inactive) | -0.172 | -3.95 (inactive) | 1.37 (inactive) | -4.08 (inactive) | -0.452 (inactive) | -2.6 (inactive) | 1.05 (inactive) | 0.874 (inactive) | 0.428 | 0.0762
O=C(CS)NCCCCCCNC(=O)[C@H]1C[C@H]2C(=O)N3CCC[C@H]3C(=O)N2[C@H]1c1cccc(OCCO)c1 | -0.464 | -0.966 | -0.0465 | -0.939 | 0.529 | -0.971 | -0.955 (inactive) | -0.127 | -0.285 | 0.388 (inactive) | -0.162 | 0.232 (inactive) | -0.837 (inactive) | -0.15 (inactive) | 0.0499 (inactive) | -0.656 (inactive) | -0.34 (inactive) | -0.596 (inactive) | -0.953 | 0.104
COc1ccc(CCN2C(=O)[C@@]3(Cc4ccccc42)c2ccccc2C(=O)N(Cc2ccccc2Cl)[C@H]3c2ccc(CO)cc2)cc1 | 0.517 | -0.0827 | 0.589 | 0.23 | -0.441 | 0.308 | -0.106 (inactive) | -0.316 | 0.256 | -0.343 (inactive) | -0.349 | -0.542 (inactive) | 0.249 (inactive) | -6.31 (inactive) | 1.57 (inactive) | 0.215 (inactive) | 0.157 (inactive) | 0.353 (inactive) | 0.314 | -0.142
O=C1C[C@@](C(=O)NC2CC2)(c2ccc([N+](=O)[O-])cc2)[C@@H](c2ccc(CO)cc2)N1CC12CC3CC(CC(C3)C1)C2 | -1.14 | 0.781 | -1.94 | -2.07 | -3.09 | -0.881 | -0.199 (inactive) | -0.507 | -0.214 | -1.45 (inactive) | -0.494 | -0.369 (inactive) | -2.23 (inactive) | 0.117 (inactive) | -0.273 (inactive) | 0.0982 (inactive) | -0.284 (inactive) | 0.466 (inactive) | -3.25 | 0.0975
